Screening results deposited in PubChem BioAssay by University of Kansas High Throughput Screening Laboratory.
Shown are actives, neighbours in structure and some others; about 3.5% of the full set was active somewhere.
mHTT CaM bind = mutant huntingtin-calmodulin interaction inhibitors – biochemical, AlphaScreen, primary screen; AlphaScreen His-mHTT/GST-CaM binding, luminescence; 3.6% of 190,000 active; inhibition, % at 15 µM; P42858;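 also: 0% = both proteins with DMSO and 100% = one protein alone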
Pf apPOL block = Pf-apPOL inhibitors, biochemical, fluorescence; Recombinant Pf-apPOL, molecular beacon fluorescence, 1.5 h; inhibition, % at 10 µM; 0.25% of 210,000 active; AID 1794808, 2022
Active calls of the source: *; · = no result given. Rule as the data show it: active = inhibition above about 50%; inactive = the rest.

SMILES	mHTT CaM bind	Pf apPOL block
COc1ccccc1-n1nc(C(=O)N2CCC(Cc3ccccc3)CC2)c2ccccc2c1=O	58*	-2
Cn1c(COc2ccccc2)nn(C2c3ccccc3Oc3ccccc32)c1=S	54*	·
COc1ccc(C=CC(=O)N(C)C2CCCCC2)cc1Br	23	-6
O=C1CC(c2cccs2)CC2=C1C(c1ccc(F)cc1)Nc1ccccc1N2 (configuration not stated)	18	-19
O=C(Nc1ccc(Cl)cc1)/C(=C1\Nc2ccc([N+](=O)[O-])cc2N1)[N+](=O)[O-]	5	1
CCOc1ccc(/C=C2\C(=O)ON=C2C)cc1OC	64*	1
CC(=O)NCC(=O)NC(C(=O)Nc1ccc2c(c1)OCO2)c1ccc(C)cc1 (configuration not stated)	5	-4
O=[N+]([O-])c1cccc(CNc2ccc3c(c2)CCC3)c1	89*	-1
CN1CC(=Cc2ccco2)C(=O)C(=Cc2ccco2)C1	·	71*
COc1ccc(C(=O)N2CCC(CCOc3ccncc3)CC2)cn1	-5	-5
CN(C)CCNC(=O)C1CCN(c2nc3ccc(-c4ccccc4)nc3s2)CC1	10	1
Cc1cc(C2CCCCC2)ccc1O	3	-2
O=C(Nc1ccc(Cl)c(Cl)c1)c1cc(S(=O)(=O)NC2CCCC2)ccc1F	93*	-3
Cc1cc(C)c(S(=O)(=O)N=C2C=CC(=O)C(Br)=C2)cc1C	58*	-7
Cc1cccc(CN2CCc3nc(N4CCCC4)ncc3C2)c1	84*	8
O=C(O)[C@@H]1CSC(c2coc3ccccc3c2=O)N1 (some centres not stated)	-1	·
CC(=Nc1cccc(Br)c1)c1sc2ccccc2c1O	-15	-2
Clc1ccc(Nc2nc(Oc3ccccc3)nc(N3CCOCC3)n2)cc1	-2	-3
O=C(OCc1cn([C@H]2C[C@H](c3ccccc3)N(CC3CCCCC3)C[C@@H]2O)nn1)c1ccccc1	-4	-1
O=C(Cn1nc2c(c1NC(=O)c1c[nH]c3ccccc13)CSC2)NCCc1ccccc1	93*	0
NS(=O)(=O)c1ccc(Nc2nc(-c3cccnc3)cs2)cc1	21	-3
CCOCCCNC(=O)c1c[nH]c2ccc(S(=O)(=O)N(CC)c3ccc(F)cc3)cc2c1=O	25	-4
CCCCN(CCCNC(=O)C1CC(=O)N(CCc2ccccc2)C1)c1ccccc1 (configuration not stated)	80*	2
CCC(CC)N1CCN(C(=O)c2ccc3[nH]c4c(c3c2)CN(C(C)=O)CC4)CC1	38	-5
O=C(Cc1ccccc1F)N1CCC(COc2ccccc2C(=O)N2CCOCC2)CC1	5	-12
SMILES	mHTT CaM bind	Pf apPOL block
CN1C(=O)CC(c2cccc([N+](=O)[O-])c2)C2=C1CC(C)(C)CC2=O (configuration not stated)	1	0
Cc1cc(N2C(=O)c3ccc(C(=O)N4CCc5ccccc5C4)cc3C2=O)no1	4	-5
Cc1nnc2n1CCN(C(=O)Cc1ccccc1F)C2	-9	1
Fc1ccc(N2COc3cc4c(cc3C2)OCO4)cc1	9	-6
CC(=O)Nc1ccc(-c2cn(CC(=O)NN)cn2)cc1	24	-2
Cc1ccc2c(c1)/C(=C/c1ccc(Br)cc1)c1cccnc1-2	14	·
CN1CCN(CCCOc2ccc(Br)cc2)CC1	2	-9
COc1ccc(C2=NC3(CCNCC3)NC(c3cc(Br)ccc3O)C2)cc1 (configuration not stated)	71*	-2
COc1cc(C2C(C(=O)Nc3cc(C)ccn3)=C(C)NC3=C2C(=O)CC(C)(C)C3)ccc1O (configuration not stated)	8	6
CCCC1(CO)CCCN1C(=O)c1ccc2cc[nH]c2c1 (configuration not stated)	55*	25
CCOc1cc(/C=C2\SC(=N)N(c3nonc3N)C2=O)ccc1O	16	52*
Cc1ccc2c(Cl)c(C(=O)NCC(C)C)sc2c1	-10	-5
CSc1nc2c(c(Nc3ccc(C)cc3)n1)CCC2	11	-11
COc1ccc(C2Oc3c(OC)cccc3C3CC(c4ccc(C)o4)=NN32)cc1 (configuration not stated)	83*	-11
COc1ccc(-c2ccc3nc(N4CCC(C(=O)NC(C)C)CC4)sc3n2)cc1	14	-5
COc1ccc(C(=O)N2CCC(c3ccncc3)CC2)cc1	-5	3
Cc1ccc2c(c1)NC(=O)C(CC(=O)N1CCc3ccccc31)CO2 (configuration not stated)	6	0
O=C(c1ccsc1)N1CCc2cc(-c3ccno3)ccc21	3	-23
CC1=NN(c2nc(-c3ccccc3)cs2)C(=O)/C1=C/c1ccc(C)s1	3	-9
O=C(Cc1csc(NC(=O)c2ccsc2)n1)Nc1cccnc1	1	-5
CC(=O)Nc1ccc(N=Cc2ccccc2O)cc1	4	0
Cc1nc2cc(-c3noc(-c4ccoc4)n3)ccc2o1	-12	1
O=S(=O)(c1ccc(-c2csc(=Nc3ccc(F)cc3)n2CCCO)cc1)N1CCOCC1	47	-2
C1CCN(C2CCN(C3CC4CCC3C4)CC2)CC1 (configuration not stated)	-7	-4
COc1ccc(CN(CCC(c2ccccc2OC)C2CCOC(C)(C)C2)C(C)=O)cc1 (configuration not stated)	22	-3
SMILES	mHTT CaM bind	Pf apPOL block
Cc1nc(Nc2ccc(F)cn2)sc1C(=O)N1CCN(C2CCCCC2)CC1	26	0
CCc1ccc(O)c(N=Cc2cc(I)ccc2O)c1	54*	14
CCOc1ccc(-n2c(SCC(=O)NCC3CCCO3)nc3n[nH]c(C)c3c2=N)cc1 (configuration not stated)	9	-1
O=C(Cc1csc(NC(=O)c2ccc(=O)[nH]c2)n1)NCCc1c[nH]c2ccccc12	10	-14
CCCN1C/C(=C\c2cccc(OC)c2OC)C(=O)/C(=C/c2cccc(OC)c2OC)C1	50*	-2
Cn1c(NN)nc2sc3c(c2c1=O)CC(C)(C)OC3	36	-4
Cn1nc(COCc2ccccc2)c2c1CCN(C(=O)Cc1cccc(F)c1)C2	56*	-2
Cc1ccc(S(=O)(=O)C(CN)c2cccs2)cc1 (configuration not stated)	-16	69*
CCCC(=O)N1CCC(O)(c2ccccc2)C(N2CCCC2)C1 (configuration not stated)	6	-11
CCOc1ccc(C(=O)N2CCc3c(c(C(=O)NCc4ccc(F)cc4)nn3C)C2)cc1	-9	-10
